Reference: PubChem BioAssay (NCI)
Values joined by “and” are separate entries in the source; they are usually repeats but may differ in a detail not shown here. Identical values can stand only once. The panel holds about 83,000 compounds, 20% with a hit somewhere; the sample as a whole holds those more often.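 Cell lines were cultured in 96-well plates, exposed to a single compound concentration, and assessed for percent growth 48 hours later.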 Active and inactive are the calls of the source. The calls were made as follows: active = growth percent below 10; inactive = the rest.

Key:
Test in all cases: NCI-60 one-dose screen, 48 h (100 = growth as untreated, 0 = no growth, -100 = all killed)
[1] = test system: HCT-15 colon
[2] = test system: HT29 colon
[3] = test system: SNB-75 CNS
[4] = test system: SNB-19 CNS
[5] = test system: U251 CNS
[6] = test system: PC-3 prostate
[7] = test system: SK-MEL-5 melanoma
[8] = test system: UACC-62 melanoma
[9] = test system: LOX IMVI melanoma
[10] = test system: SK-MEL-28 melanoma
[11] = test system: SK-MEL-2 melanoma
[12] = test system: EKVX NSCLC; details: 10 µM unless noted
[13] = test system: SN12C renal
[14] = test system: UO-31 renal
[15] = test system: TK-10 renal
[16] = test system: ACHN renal; details: 10 µM unless noted
[17] = test system: CAKI-1 renal; details: 10 µM unless noted
[18] = test system: A498 renal; details: 10 µM unless noted
[19] = test system: CCRF-CEM leukemia
[20] = test system: MOLT-4 leukemia

Measured: growth

CCN(CC)CCOc1ccc2c(c1)C(=O)c1cc(OCCN(CC)CC)ccc1-2
active: [2]; 10 µM unless noted 8.16% and 6.92%
50.5% (inactive) and -16.2% (active): [20]; 10 µM unless noted
59.6% (inactive) and 4.32% (active): [14]; 10 µM unless noted
inactive: [1]; 10 µM unless noted 78.2% and 39% | [3]; 10 µM unless noted 74.9% and 67.1% | [4]; 10 µM unless noted 83.9% and 75.7% | [5]; 10 µM unless noted 53.6% and 61.3% | [6]; 10 µM unless noted 70.6% and 35.9% | [7]; 10 µM unless noted 95% and 95.5% | [8]; 10 µM unless noted 105% and 103% | [9]; 10 µM unless noted 52.3% and 37.3% | [10]; 10 µM unless noted 123% and 108% | [11]; 10 µM unless noted 114% and 95.4% | [12] 90.5% and 59% | [13]; 10 µM unless noted 73.2% and 61.6% | [15]; 10 µM unless noted 75.8% and 78.1% | [16] 46.7% | [17] 85.7% | [18] 73.9% and 90.8% | [19]; 10 µM unless noted 55.1%

COc1ccc(Cl)cc1C(=O)NCCc1ccc(S(=O)(=O)NC(=O)NC2CCCCC2)cc1
inactive: [1]; 10 µM 109% and 108% | [1]; 100 µM 42.6% | [2]; 10 µM 127% and 131% | [2]; 100 µM 77% | [3]; 10 µM 104% and 94% | [3]; 100 µM 67.4% | [4]; 10 µM 104% and 97.9% | [4]; 100 µM 68.5% | [5]; 10 µM 94.3% and 98.7% | [5]; 100 µM 60.3% | [6]; 10 µM 93.2% and 110% | [6]; 100 µM 52.8% | [7]; 10 µM 101% and 96.2% | [7]; 100 µM 45.5% | [8]; 10 µM 83.8% and 92.1% | [8]; 100 µM 51.2% | [9]; 10 µM 102% and 95.9% | [9]; 100 µM 64.7% | [10]; 10 µM 132% and 118% | [10]; 100 µM 57.5% | [11]; 10 µM 113% | [11]; 100 µM 75.8% | [13]; 10 µM 91.4% and 93.8% | [13]; 100 µM 71.4% | [14]; 10 µM 96.2% and 79.1% | [14]; 100 µM 40.6% | [15]; 10 µM 115% and 99.1% | [15]; 100 µM 92.1% | [18] 73.2% | [19]; 10 µM 86.3% and 95.1% | [19]; 100 µM 64.1% | [20]; 10 µM 113% and 98.6% | [20]; 100 µM 60.6%

COc1cc(C(=O)c2ccc3c(c2)OCO3)cc(OC)c1OC
active: [2]; 10 µM unless noted 5.54% and -1.28% | [3]; 10 µM unless noted 0.967% and -9.36% | [18] 6.18%
18.3% (inactive) and 8.01% (active): [7]; 10 µM unless noted
44.6% (inactive) and -28.3% (active): [11]; 10 µM unless noted
4.39% (active) and 24.7% (inactive): [17]
inactive: [1]; 10 µM unless noted 15.6% and 27.4% | [4]; 10 µM unless noted 35.9% and 43.1% | [5]; 10 µM unless noted 24.1% and 16.2% | [6]; 10 µM unless noted 29.3% | [8]; 10 µM unless noted 42.4% and 22.9% | [9]; 10 µM unless noted 24% and 44% | [10]; 10 µM unless noted 46.7% and 43.2% | [12] 55.7% and 61.5% | [13]; 10 µM unless noted 47.1% and 39.5% | [14]; 10 µM unless noted 16.2% and 37.6% | [15]; 10 µM unless noted 31.7% and 27.3% | [16] 39.4% and 48.1% | [19]; 10 µM unless noted 19.5% | [20]; 10 µM unless noted 40.7% and 42.7%
